This note sets out measurements from PubChem BioAssay AID1382 (National Center for Advancing Translational Sciences (NCATS), 2008).

One may read the inhibition as the drop in the measured response relative to a control, in per cent.

Inconclusive results are not listed. The source made the active and inactive calls.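 Rule for the calls: active = inhibitors giving a complete concentration-response curve with high efficacy; inconclusive = inhibitors giving only a partial curve with partial efficacy; inactive = the rest.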

In the experiment the target is Lysosomal acid glucosylceramidase (Homo sapiens) (UniProt P04062). Nature of the experiment: Confirmation Concentration-Response Assay for Glucocerebrosidase Inhibitors. The following applies: purified GBA, resorufin glucoside fluorescence, 20 min; series mostly up to 63.5 µM; inhibition: at the top concentration. From the text: NCGC Assay Overview: NIH Molecular Libraries Screening Centers Network [MLSCN] NIH Chemical Genomics Center [NCGC] MLSCN Grant: XO1-MH078932-01 Beta-glucocerebrosidase catalyzes the hydrolysis of beta-glucocerebroside to glucose and ceramide. The inherited deficiency of beta-glucocerebrosidase results in Gaucher disease, which is characterized by a wide variety of symptoms including hepatosplenomegaly, anemia, thrombocytopenia, bony lesions and bone marrow infiltration with characteristic storage cells, known as Gaucher cells. There are also forms of the disorder affecting the central nervous system. Patients with the same genotypes can manifest with diverse clinical presentations and it is believed that improper folding and trafficking of beta-glucocerbrosidase may contribute to the phenotypes observed. Low molecular weight molecules, acting as chaperones, may potentially restore trafficking of misfolded beta-glucocerebrosidase from the endoplasmic reticulum to the lysosomes, thereby enhancing functional lysosomal beta-glucocerebrosidase activity. Using normal beta-glucocerebrosidase, an assay was developed to screen for small molecule inhibitors that could potentially act as molecular chaperones on the mutant forms [developed with NIH investigator Dr. Ellen Sidransky's laboratory]. A pro-fluorescent substrate was chosen for a screen against a small molecule library. The beta-glucocerebrosidase assay used Resorufin beta-D-Glucopyranoside (Marker Gene Technology Inc.), generating a red fluorescent product. The Km for the Resorufin beta-D-Glucopyranoside was determined to be 71.2 uM. The IC50 values of Conduritol B Epoxide, a known glucocerebrosidase inhibitor, was determined to be 87.5 uM. All compounds were screened in a titration series resulting in AC50s (e.g., IC50s or EC50s). To confirm activity from the original screen, samples were reacquired from MLSCN and also synthesized in-house, and re-screened against the original assay at a higher density of titration points.
Chain of Lysosomal acid glucosylceramidase (Homo sapiens) (P04062 whole entry, looked up): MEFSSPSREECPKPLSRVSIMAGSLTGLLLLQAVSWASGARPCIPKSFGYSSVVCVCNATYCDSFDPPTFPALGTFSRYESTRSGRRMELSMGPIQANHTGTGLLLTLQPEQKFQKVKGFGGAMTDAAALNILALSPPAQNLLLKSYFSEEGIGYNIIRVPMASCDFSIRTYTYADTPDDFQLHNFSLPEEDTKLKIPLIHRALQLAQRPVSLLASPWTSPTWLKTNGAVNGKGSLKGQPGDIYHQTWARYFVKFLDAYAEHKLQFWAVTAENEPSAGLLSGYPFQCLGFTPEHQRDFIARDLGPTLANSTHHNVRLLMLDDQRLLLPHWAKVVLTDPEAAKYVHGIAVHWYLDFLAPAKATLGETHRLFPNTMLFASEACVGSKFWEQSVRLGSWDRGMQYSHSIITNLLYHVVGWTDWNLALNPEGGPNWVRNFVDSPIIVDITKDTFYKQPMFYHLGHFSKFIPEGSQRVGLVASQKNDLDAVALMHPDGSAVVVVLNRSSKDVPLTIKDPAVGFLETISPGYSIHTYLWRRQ
NCGC Assay Protocol Summary: Both enzyme and substrate were diluted in buffer composed of 50mM citric acid/KH2PO4, 10mM sodium taurocholate and 0.01% tween-20 at pH 5.9. The final concentration of the enzyme was 0.2 nM in both assays. The compound library was titrated in 7 to 15 concentrations for the primary screens with a final concentration ranging from 0.6 nM to 50 uM. This particular assay protocol was performed in 1536-well plate format as follows: Red fluorescence substrate assay: 2 uL enzyme 23 nL compound 1 uL substrate (final concentration of 30 uM) Incubate at room temperature (RT) for 20 minutes Read the plate in Viewlux plate reader (Ex=548(7) and Em=600(10)).
As to `CCCC1CCC(C(=O)Nc2ccc3nc(N4CCOCC4)cc(C)c3c2)CC1` (stereo unspecified), the Potency was 104 nM (active).

On to `Cc1cc(N2CCCCC2)nc2ccc(NC(=O)C3CCC(C)CC3)cc12` (stereo unspecified), for which the Potency was 339 nM (active).

For the compound `Cc1cc(N2CCN(c3ncccn3)CC2)nc2ccc(NC(=O)C3CCC(C)CC3)cc12` (stereo unspecified), the Potency is 1890 nM (active).

On to `Cc1cc(Nc2cccc(Cl)c2)nc2ccc(NC(=O)C3CCC(C)CC3)cc12` (stereo unspecified), for which the “inhibition” value is 27% (inactive).

As to `Cc1cc(N2CCOCC2)nc2ccc(NC(=O)C3CC3)cc12`, the Potency was 193 nM (active).

Take `Cc1cc(N2CCOCC2)nc2ccc(NC(=O)C3CCC(C)CC3)cc12` (stereo unspecified): the Potency is 66 nM (active).

With `CCN(CC)c1cc(C)c2cc(NC(=O)C3CCC(C)CC3)ccc2n1` (stereo unspecified), the Potency was 940 nM (active).

For the compound `CC(C)(C)Oc1ccccc1Nc1nc(NCCO)nc(N2CCCC2)n1`, the Potency was 21.5 nM (active).

For the compound `Cc1cc(N2CCC(C)CC2)nc2ccc(NC(=O)C3CCC(C)CC3)cc12` (stereo unspecified), the Potency was 164 nM (active).

Consider `O=C(Nc1nccs1)c1ccc(NS(=O)(=O)c2ccc(Cl)cc2)cc1`, for which the Potency is 1250 nM (active).

Turning to `Cc1ccc(S(=O)(=O)Nc2ccc(C(=O)Nc3cc(C)on3)cc2)cc1`, the Potency was 90.7 nM (active).
